# From PubChem BioAssay AID602333 (Sanford-Burnham Center for Chemical Genomics, 2012)
# The campaign covered roughly 1,900 compounds. About 240 (13%) were called active.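 The calls were made as follows: active = mean inhibition at least 40% at 20 µM, or signal 3 deviations below plate average, so some actives read negative; inactive = the rest.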 Not all results are given here.
# Molecular target: Prothrombin (Bos taurus) (UniProt P00735)
# Experiment: bovine thrombin protease inhibition, confirmation, counter-screen for Rpn11 inhibitor project, biochemical, fluorescence polarization, single concentration (AID 602333);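 also: plate controls were thrombin with DMSO for no effect and buffer wells lacking thrombin for full effect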
# Details: bovine thrombin cleavage of Ub4-pepOG, at 20 µM, stronger effect = higher value
# Sequence of Prothrombin (Bos taurus) (P00735 whole entry, looked up): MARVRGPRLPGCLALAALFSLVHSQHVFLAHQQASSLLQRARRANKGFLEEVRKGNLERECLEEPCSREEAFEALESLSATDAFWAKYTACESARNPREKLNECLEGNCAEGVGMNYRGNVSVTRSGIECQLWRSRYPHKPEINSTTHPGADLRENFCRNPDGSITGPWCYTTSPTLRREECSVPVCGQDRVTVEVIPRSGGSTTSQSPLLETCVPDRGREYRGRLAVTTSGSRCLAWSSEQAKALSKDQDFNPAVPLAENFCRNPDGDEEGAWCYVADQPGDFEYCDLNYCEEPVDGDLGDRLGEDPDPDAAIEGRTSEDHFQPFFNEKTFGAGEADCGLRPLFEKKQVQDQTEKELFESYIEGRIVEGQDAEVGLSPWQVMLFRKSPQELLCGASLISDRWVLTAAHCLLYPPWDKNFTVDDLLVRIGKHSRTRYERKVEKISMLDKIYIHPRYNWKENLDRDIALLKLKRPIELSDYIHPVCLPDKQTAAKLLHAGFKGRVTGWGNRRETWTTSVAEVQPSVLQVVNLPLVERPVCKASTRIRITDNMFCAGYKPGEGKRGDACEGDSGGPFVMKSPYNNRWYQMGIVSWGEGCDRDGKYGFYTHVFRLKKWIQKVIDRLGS
row,Compound,inhibition
1,Cc1ccc(NC(=O)CN2CCc3ccccc3C2)cc1,-14.3% (inactive)
2,CC1CCN(c2ccc3c(c2)S(=O)(=O)c2cc(C(=O)O)ccc2C3=O)CC1,18.1% (inactive)
3,CCCCCCCCCCOC(=O)Cn1c(COc2cccc(OC)c2)[n+](C)c2ccccc21,-11.8% (inactive)
4,C=CCn1c(=S)[nH]c2scc(-c3ccco3)c2c1=O,-8.62% (inactive)
5,COc1ccc(-n2c(SCC(=O)Nc3sc4c(c3C#N)CCCC4)nnc2-c2ccc(O)cc2)cc1,-8.59% (inactive)
6,Cc1ccc2cc(C#N)c(NCCNC(=S)NCCCN3CCOCC3)nc2c1,-7.45% (inactive)
7,CN(C)c1ccc(-n2cccc2/C=C2/SC(=Nc3ccc(F)cc3)NC2=O)cc1,-29.3% (inactive)
8,C=CCn1c(SCC(=O)NCc2ccccc2)nnc1-c1cc(Br)ccc1O,-3.07% (inactive)
9,CC(=O)Nc1ccccc1Sc1ccc2c3c(cccc13)C(=O)N(c1ccc(C)cc1)C2=O,4.95% (inactive)
10,CN=c1scc(-c2cc(OC)ccc2OC)n1/N=C/c1c(C)[nH]c2ccccc12,30% (inactive)
11,N#Cc1c(-c2cccs2)nc(SCC(=O)c2ccc(Br)cc2)[nH]c1=O,15.6% (inactive)
12,COc1cccc(/C=C(/CC(=O)Nc2ccc(N3CCOCC3)cc2)c2nc3ccccc3s2)c1,7.25% (inactive)
13,CCNCc1cc2cc(C)ccc2[nH]c1=O,7.4% (inactive)
14,CCN(CC)C(=O)CSc1nc2ccccc2n1CC(=O)N1CCN(c2ccccc2OC)CC1,-2.4% (inactive)
15,O=C(O)c1ccc(NN=CC2=C(N3CCOCC3)/C(=C/c3ccccc3)CC2)cc1,46.5% (active)
16,Nc1nonc1-n1nnc(C(=O)N/N=C/c2cc(Br)ccc2O)c1CSC1=NCCS1,2.28% (inactive)
17,CC(C)CC1C(=O)N(Cc2cn(Cc3ccco3)nn2)CCS(=O)(=O)N1Cc1ccc(-c2ccc(Cl)c(Cl)c2)cc1 (stereo unspecified),-6.74% (inactive)
18,CCCOc1ccc(Cn2c(O)cc(=O)[nH]c2=O)cc1,7.31% (inactive)
19,CCOc1ccc(NC(=O)c2ccc(NC(=O)COC(=O)c3ccc(NC(=O)CC#N)cc3)cc2)cc1,-22.9% (inactive)
20,Cc1oc2c(C)c3oc(=O)c(CC(=O)N[C@@H](CC(C)C)C(=O)N[C@@H](Cc4ccccc4)C(=O)O)c(C)c3cc2c1C,29.3% (inactive)
21,Cc1nc2ccc(C(=O)N3CCSCC3)cc2s1,-9.73% (inactive)
22,O=C(CSc1nc2ccccc2c(=O)[nH]1)Nc1nc(-c2ccc(Br)cc2)cs1,-3.66% (inactive)
23,CCCS(=O)(=O)N1CCCC(C(=O)NCc2ccco2)C1 (stereo unspecified),-12.9% (inactive)
24,CCc1ccc(NC(=O)CS(=O)CC(=O)NCCCc2ccccc2)cc1 (stereo unspecified),5.42% (inactive)
25,O=C1NC(=O)C2C1C(c1ccc([N+](=O)[O-])cc1)=NN2Cc1ccccc1 (stereo unspecified),15.8% (inactive)
26,Cc1ccc(Nc2ccccc2N)cc1,15.5% (inactive)
